Measured values reported in PubChem BioAssay.
The source made the active and inactive calls. Unless noted, no rule for the calls is given here.

Legend:
[1] = system: Wnt5a (protein binding on small-molecule microarray); assay: Wnt5a binders on small-molecule microarray, primary screen, biophysical, 635/667 nm fluorescence (AID 1142); conditions: 635 nm fluorescence, higher = more signal;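 also: fluorescence read at 667 nm with signal to noise per printed feature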
[2] = cell viability in Huh7 cells, primary screen, cytotoxicity control for HCV replication inhibitor project, CellTiter-Glo luminescence, basal, 48 h (AID 1143); conditions: Huh7 HCV replicon, higher = more signal, called active from +8 up or from −8 down;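 also: Huh7 hepatoma cells carrying a hepatitis C replication reporter with no stimulus; test concentration not given here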
[3] = P. aeruginosa biofilm formation inhibitors, primary screen, PAO1 strain, BacTiter-Glo luminescence, LB-PBS (AID 1144); conditions: 12 h, higher = more signal
[4] = CREB reporter modulators without forskolin, primary screen, cell-based, PC12, CRE-LacZ reporter, unstimulated (AID 1145); conditions: no forskolin, luminescence, 4.5 h, higher = more signal, called active from +8 up or from −8 down
[5] = CREB reporter modulators under forskolin, primary screen, cell-based, PC12, CRE-LacZ reporter, forskolin-stimulated (AID 1146); conditions: luminescence, 4.5 h, higher = more signal, called active from +8 up or from −8 down;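 also: PC12 cells with 6xCRE LacZ reporter stimulated by forskolin 10 µM; beta-galactosidase reporter signal reflecting CREB driven transcription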
[6] = molecular target: Streptavidin (Streptomyces avidinii) (UniProt P22629); assay: streptavidin binders on small-molecule microarray, primary screen, artefact control for SMM compound annotation, biophysical, 635/667 nm fluorescence (AID 1147); conditions: streptavidin binding, higher = more signal;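 also: signal reflects streptavidin binding to arrayed compounds as a control protein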
[7] = small-molecule binders of probe aInhba, primary screen, biochemical, small-molecule microarray, 635/667 nm fluorescence (AID 1148); conditions: higher = more signal;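 also: score merges 667nm spot fluorescence with signal-to-noise for antibody binding to printed compounds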
Torsin-1A (Homo sapiens) [8] = molecular target: Torsin-1A (Homo sapiens) (UniProt O14656); assay: torsin A binders from cell lysate, primary screen, small-molecule microarray, wild-type, 635/667 nm (AID 1149); conditions: COS7 hTOR1A-WT lysate, 635 nm fluorescence, higher = more signal
Torsin-1A (Homo sapiens) [9] = molecular target: Torsin-1A (Homo sapiens) (UniProt O14656); assay: small-molecule binders of mutant TOR1A in lysate, primary screen, cell lysate, small-molecule microarray, COS7 lysate, 635/667 nm fluorescence (AID 1150); conditions: COS7 hTOR1A mutant lysate, 635 nm fluorescence, higher = more signal;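 also: score pools 667 nm emission and signal to noise measuring lysate protein binding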
[10] = system: Sonic hedgehog protein (Shh); assay: small-molecule binders of Shh protein, primary screen, biochemical, small-molecule microarray, 635/667 nm fluorescence (AID 1151); conditions: small-molecule microarray binding, 635 nm fluorescence; higher = more signal;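 also: Shh protein binding to compounds spotted on small-molecule microarray slides; score combines spot fluorescence intensity with signal-to-noise across triplicate slides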

Chain of Torsin-1A (Homo sapiens) (O14656 whole entry, looked up): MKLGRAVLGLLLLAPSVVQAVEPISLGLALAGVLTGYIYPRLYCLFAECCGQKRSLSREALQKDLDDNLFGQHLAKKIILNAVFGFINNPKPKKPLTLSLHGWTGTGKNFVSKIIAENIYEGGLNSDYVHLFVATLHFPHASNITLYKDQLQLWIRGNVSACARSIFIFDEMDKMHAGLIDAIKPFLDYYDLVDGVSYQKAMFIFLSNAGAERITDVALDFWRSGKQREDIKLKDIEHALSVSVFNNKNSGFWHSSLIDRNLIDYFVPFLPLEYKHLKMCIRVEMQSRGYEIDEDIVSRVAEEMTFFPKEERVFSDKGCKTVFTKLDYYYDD
Chain of Streptavidin (Streptomyces avidinii) (P22629 whole entry, looked up): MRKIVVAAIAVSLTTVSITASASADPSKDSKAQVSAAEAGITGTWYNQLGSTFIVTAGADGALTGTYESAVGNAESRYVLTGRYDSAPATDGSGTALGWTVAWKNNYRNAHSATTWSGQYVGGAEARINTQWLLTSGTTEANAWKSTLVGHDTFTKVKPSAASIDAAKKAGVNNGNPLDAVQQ

Row | SMILES | composite z-score [1] | z-score [2] | z-score [3] | z-score [4] | z-score [5] | composite z-score [6] | composite z-score [7] | composite z-score (Torsin-1A (Homo sapiens) [8]) | composite z-score (Torsin-1A (Homo sapiens) [9]) | composite z-score [10]
1 | O=C1C[C@@](C(=O)NCCN2CCOCC2)(c2ccc([N+](=O)[O-])cc2)[C@@H](c2ccc(CO)cc2)N1C1CCCCC1 | 0.25 | 0.204 (inactive) | 0.82 (inactive) | 0.351 (inactive) | -0.303 (inactive) | 0.316 | 0.196 | 0.143 | 0.555 | 0.452
2 | CCCC=C(CCC)[C@@H](NC(=O)c1ccc(C(F)(F)F)cc1)c1ccccc1 | -0.191 | -3.91 (inactive) | -0.383 (inactive) | 0.962 (inactive) | -0.0536 (inactive) | 0.233 | 0.208 | 0.518 | 0.199 | -0.634
3 | COC(=O)C(CC#Cc1ccc2c(c1)[C@]1(C(=O)N2)[C@H](C(=O)N2CCCCCCC2)[C@H]2C(=O)O[C@H](c3ccccc3)[C@H](c3ccccc3)N2[C@@H]1c1ccc(O)cc1)C(=O)OC | -0.593 | -4.23 (inactive) | 0.144 (inactive) | 0.0736 (inactive) | -0.928 (inactive) | -1.01 | 0.539 | -0.998 | -0.529 | -0.657
4 | CC(C)[C@H]1NC(=O)[C@@]23C(=O)N[C@@H](Cc4ccccc4)C2[C@H](C)[C@@]2(C)O[C@H]2C3/C=C/C/C=C\CNC(=O)[C@H](C)NC1=O (some centres not stated) | -0.438 | -0.131 (inactive) | 0.0406 (inactive) | 0.306 (inactive) | 0.289 (inactive) | -1.07 | -0.151 | -0.96 | 0.237 | 0.203
5 | C=C(CCCC)C(=O)CC[C@@H](OC(C)=O)c1ccccc1OCCO | -0.283 | -3.08 (inactive) | -0.206 (inactive) | 9.35 (active) | -0.841 (inactive) | -0.484 | -0.024 | -0.0615 | 0.915 | 0.276
6 | COc1cc(Cc2cc3c(c(CCc4ccccc4)n2)[Si](C(C)C)(C(C)C)OC3)cc(OC)c1OC | -0.179 | -1.86 (inactive) | -0.554 (inactive) | -0.0989 (inactive) | 0.132 (inactive) | 0.977 | -0.159 | 0.1 | 0.0658 | 0.553
7 | C#CCCCON=C1C[C@@H](O)[C@@H](O)[C@@H]2[C@@H]3C(=O)N(Cc4ccc5c(c4)OCO5)C(=O)[C@@H]3CC[C@@H]12 | -0.323 | -0.209 (inactive) | 1.86 (inactive) | -0.56 (inactive) | -0.157 (inactive) | 0.571 | -0.0245 | -0.345 | -0.151 | 0.9
8 | O=C1C[C@@](C(=O)NC2CC2)(c2ccc([N+](=O)[O-])cc2)[C@@H](c2ccc(CO)cc2I)N1CC12CC3CC(CC(C3)C1)C2 | 0.157 | -5.82 (inactive) | 0.87 (inactive) | 0.818 (inactive) | 1.25 (inactive) | 0.376 | -0.134 | -0.371 | 0.362 | 1.95
9 | COc1ccc([C@H]2C[C@H]3C(Br)=C[C@]2(OC)C(=O)[C@]32CO2)cc1 | -0.225 | 0.147 (inactive) | -0.64 (inactive) | 0.586 (inactive) | 2.58 (inactive) | -0.0817 | -0.128 | 0.806 | -0.278 | -0.038
10 | O=C1C2C=CC(C(O)Cc3ccccc3)N(Nc3ccc([N+](=O)[O-])cc3)C2C(=O)N1c1ccccc1 (configuration not stated) | 0.331 | -0.219 (inactive) | -0.138 (inactive) | -1.33 (inactive) | -0.0492 (inactive) | 0.355 | 0.46 | 0.187 | 0.222 | -0.166
11 | CC[C@H]1C2=C3C(CC[C@H]4C(OC)OC[C@](C)([C@@H]34)N(C(=O)OC(C)(C)C)C2)C(CO)C1CO (some centres not stated) | 0.647 | -1.06 (inactive) | 1.01 (inactive) | -0.182 (inactive) | 0.385 (inactive) | 3.17 | 0.34 | 0.295 | 1.87 | -0.623
12 | CCC#CCN(Cc1ccccc1Br)[C@H](/C=C/c1ccccc1)[C@@H](O)Cc1ccccc1 | -0.659 | -1.45 (inactive) | 0.282 (inactive) | 2.94 (inactive) | 0.272 (inactive) | -0.312 | -0.179 | -0.586 | -0.542 | -1.18
13 | COc1cc2c(cc1OC)CN(C(=O)[C@H]1[C@@H]3C(=O)O[C@@H](c4ccccc4)[C@@H](c4ccccc4)N3[C@@H](c3ccccc3OCCO)[C@]13C(=O)Nc1ccc(C#CC4(O)CCCCCC4)cc13)CC2 | 1.01 | -3.68 (inactive) | -1.5 (inactive) | -0.231 (inactive) | 1.57 (inactive) | 0.899 | 0.0119 | 0.808 | 1.12 | 1.33
14 | COc1ccc(CCN2C(=O)[C@@]3(c4ccc([N+](=O)[O-])cc4)CC(=O)N(CC45CC6CC(CC(C6)C4)C5)[C@@H]3c3ccc(CO)cc32)cc1 | -0.209 | -0.252 (inactive) | 0.655 (inactive) | 0.155 (inactive) | -0.036 (inactive) | -0.168 | 0.333 | 0.16 | 0.335 | 0.483
15 | CC(C)=C1C(=O)C(c2ccccc2)=C2CN3C(=O)N(CCc4ccccc4)C(=O)[C@]3(Cc3ccccc3)[C@H]21 | -0.355 | -0.462 (inactive) | 0.105 (inactive) | 0.783 (inactive) | 0.379 (inactive) | 0.0686 | 0.128 | -2.07 | -1.13 | -1.32
16 | COc1ccc([Si](C)(C)[C@@H]2[C@@H](CCO)O[C@]3(C(=O)N(Cc4ccccc4)c4ccccc43)[C@H]2C)cc1 | -0.0721 | -1.98 (inactive) | 0.773 (inactive) | 0.0352 (inactive) | -0.46 (inactive) | -0.155 | 1 | -0.239 | -0.283 | 0.0843
17 | CCOC(=O)C[C@H]1[C@H](OC(=O)c2cc3ccccc3oc2=O)[C@@H](NC(=O)C2CCCCC2)c2cc(OCCCO)ccc2N1C(=O)c1ccc2ccccc2n1 | 0.156 | -0.271 (inactive) | -0.686 (inactive) | 6.62 (inactive) | 0.821 (inactive) | 0.449 | -0.0719 | 0.16 | 0.11 | 0.526
18 | C=CCNC(=O)[C@H]1[C@@H]2C(=O)O[C@@H](c3ccccc3)[C@@H](c3ccccc3)N2[C@@H](c2ccc(O)cc2)[C@]12C(=O)Nc1ccc(C#CCNC(N)=O)cc12 | -0.261 | -0.23 (inactive) | – | -0.594 (inactive) | -0.759 (inactive) | -0.96 | 0.468 | -0.109 | 0.0926 | 0.103
19 | O=C(N1CCCCC1)[C@@]1(CCS(=O)(=O)c2ccccc2)N=C(c2ccc(OCCCO)cc2)O[C@H]1c1ccccc1 | 1.31 | -5.06 (inactive) | -0.725 (inactive) | 0.909 (inactive) | -0.516 (inactive) | -0.123 | -0.0112 | 1.06 | 0.623 | -0.442
20 | CCCNC(=O)[C@@H]1c2ccccc2C(=O)N(C2CCCCC2)[C@H]1c1ccc(CO)cc1 | 0.15 | -0.64 (inactive) | -0.255 (inactive) | -0.062 (inactive) | -0.224 (inactive) | 0.573 | 0.0589 | -0.244 | 0.0805 | 0.573
21 | C=CCC(OC(C)=O)[C@@H]1[C@@H](N(Cc2ccc(-c3ccccc3)cc2)C(=O)c2ccc(-c3ccccc3)cc2)c2cc(OCCCO)ccc2N1C(=O)Cc1ccc(OC)cc1 (some centres not stated) | 0.0459 | -0.178 (inactive) | 0.318 (inactive) | -0.0247 (inactive) | 0.522 (inactive) | 0.573 | -0.0774 | -0.096 | -0.37 | 0.346
22 | CCCCO[C@H]1C[C@H]2C(Br)=C[C@@]1(CO)C(=O)[C@]21CO1 | -0.112 | -0.483 (inactive) | – | 0.577 (inactive) | -0.67 (inactive) | -0.0819 | 0.0714 | 0.0005 | 0.281 | 0.536
23 | COC(=O)c1ccc(C#CC(NP(=O)(c2ccccc2)c2ccccc2)c2ccccc2)cc1 (configuration not stated) | -0.0176 | -0.351 (inactive) | 0.107 (inactive) | -0.372 (inactive) | 1.24 (inactive) | 2.13 | 0.103 | -0.497 | -0.199 | 0.918
24 | O=C1O[C@@H](c2ccccc2)[C@@H](c2ccccc2)N2[C@@H](c3ccc(O)cc3)[C@]3(C(=O)Nc4ccc(C#CC5(O)CCCCCC5)cc43)[C@@H](C(=O)Nc3nc4ccccc4s3)[C@H]12 | 0.285 | -2.23 (inactive) | – | 0.204 (inactive) | -0.908 (inactive) | 1.99 | -0.438 | 0.752 | 0.757 | 0.741
25 | CO[C@H]1O[C@H](CO)[C@@H](OC(=O)Nc2ccccc2)[C@H](OC(=O)Nc2ccc3c(c2)OCO3)[C@@H]1OC(=O)Nc1ccc2c(c1)OCO2 | 0.328 | -3.67 (inactive) | – | 0.185 (inactive) | -2.4 (inactive) | 0.232 | -0.0079 | 0.433 | 0.876 | 0.599
26 | CC(=O)NCCCC[C@@H]1NC(=O)[C@@H]2C[C@H](C(=O)NCCCCCNC(=O)CS)[C@H](c3ccc(O)cc3)N2C1=O | 0.443 | -1.62 (inactive) | – | -0.134 (inactive) | -1.45 (inactive) | -0.654 | -0.179 | 0.0918 | 0.324 | 1.49
27 | CCCC/C=C/[C@H]([C@@H](O)Cc1ccccc1)N(CC#Cc1ccccc1)Cc1ccccc1Br | -0.238 | -0.677 (inactive) | – | -0.0534 (inactive) | -0.967 (inactive) | -0.951 | -0.302 | -0.335 | -0.242 | -1.29
28 | CN1CCC(CCCO)=CC1C1CC1 (configuration not stated) | 0.0651 | -3.2 (inactive) | – | -0.131 (inactive) | -1.36 (inactive) | -0.0672 | -0.202 | 0.759 | 0.0677 | 1.23
29 | [N-]=[N+]=NCc1ccccc1C[C@]1(C(N)=O)N=C(c2ccc(OCCCO)cc2)O[C@H]1c1ccccc1CN=[N+]=[N-] | 0.447 | -5.2 (inactive) | – | 1.08 (inactive) | -0.375 (inactive) | 1.68 | 0.17 | 0.105 | 0.369 | -0.742
